Measured values reported in PubChem BioAssay (NCATS).
The source made the active and inactive calls. Calls come from the whole dose curve; as a rule, active = well fitted activation curve with a large enough effect; inconclusive = small, poorly fitted or top-dose-only effect; inactive = no such curve, though single readings can be large or run the other way.

The molecules below were run against Cytochrome P450 3A4 (Homo sapiens) (UniProt P08684) (assay: qHTS Assay for Activators of Cytochrome P450 3A4 (AID 885; note: nearly all actives have a fitted effect of over 65% in size)). Details: recombinant CYP3A4, Luciferin-PPXE luminescence, 60 min; series mostly up to 57.1 µM; activity change, positive = activation: at the top concentration.
Cytochrome P450 3A4 (Homo sapiens), sequence (P08684 whole entry, looked up): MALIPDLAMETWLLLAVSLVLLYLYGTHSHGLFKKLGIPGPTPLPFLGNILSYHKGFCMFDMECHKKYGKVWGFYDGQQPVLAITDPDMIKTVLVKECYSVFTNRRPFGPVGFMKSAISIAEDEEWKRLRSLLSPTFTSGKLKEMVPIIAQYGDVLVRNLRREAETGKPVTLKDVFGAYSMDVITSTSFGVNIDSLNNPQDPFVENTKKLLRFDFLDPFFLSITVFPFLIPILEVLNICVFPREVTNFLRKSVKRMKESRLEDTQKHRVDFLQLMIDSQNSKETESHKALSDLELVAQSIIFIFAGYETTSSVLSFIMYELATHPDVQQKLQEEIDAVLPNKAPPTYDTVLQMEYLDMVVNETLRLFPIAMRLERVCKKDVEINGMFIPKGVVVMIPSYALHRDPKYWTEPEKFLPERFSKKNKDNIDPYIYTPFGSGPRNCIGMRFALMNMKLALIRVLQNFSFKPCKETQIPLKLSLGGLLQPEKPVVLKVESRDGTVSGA
Outline: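 Luminescent readout of luciferin formed from 25 uM Luciferin-PPXE (KM level) by 20 nM CYP3A4 in 200 mM KPO4, with 60 min NADPH-driven reaction at room temperature after 10 min compound exposure. Ketoconazole (57 uM) defined 100% inhibition.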

| Compound | activity change, positive = activation |
| --- | --- |
| C[C@]1(C2CCCC2)Cc2cc(OCC(=O)O)c(Cl)c(Cl)c2C1=O | -52.5% (inactive) |
| O=C(/C=C/C=C/c1ccc2c(c1)OCO2)N1CCCCC1 | -82.9% (inactive) |
| CC(C)C[C@H](NC(=O)[C@@H]1O[C@H]1C(=O)O)C(=O)NCCCCN=C(N)N | -37.4% (inactive) |
